# Key:
# Experiment in all cases: DAPPL (digital affinity profiling via proximity ligation, sequencing); 10 mM Tris-HCl pH 7.5, 50 mM NaCl, 1 mM DTT, 4% glycerol, room temperature, 30 min; GST-TFs on glutathione beads, 16-mer random dsDNA library, 0.1% formaldehyde crosslink after washing; high values mean tight binding
# [1] = target: T1, FLI1 (Homo sapiens, UniProt Q01543 1-452); settings: protein: recombinant; tags: N-terminal GST; dsDNA, one strand shown
# T1 sequence: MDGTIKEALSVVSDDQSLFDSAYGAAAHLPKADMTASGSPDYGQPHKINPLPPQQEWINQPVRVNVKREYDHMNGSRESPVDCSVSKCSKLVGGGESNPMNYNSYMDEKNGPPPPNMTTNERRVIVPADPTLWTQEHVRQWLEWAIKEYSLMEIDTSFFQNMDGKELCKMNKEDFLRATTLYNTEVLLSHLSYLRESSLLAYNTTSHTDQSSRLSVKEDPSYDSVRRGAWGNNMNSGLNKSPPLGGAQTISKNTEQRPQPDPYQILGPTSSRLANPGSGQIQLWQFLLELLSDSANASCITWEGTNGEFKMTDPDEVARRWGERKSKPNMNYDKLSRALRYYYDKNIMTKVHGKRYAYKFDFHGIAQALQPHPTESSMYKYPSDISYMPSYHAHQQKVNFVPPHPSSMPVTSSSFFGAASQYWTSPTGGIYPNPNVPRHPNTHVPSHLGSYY
# Procedure, shortened: (§1)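 Yeast served to express human transcription factors as GST fusions, which were then captured on glutathione beads and labelled with DNA barcodes. Pooled with a tag-only sample, they were incubated with 200 nmole of a 16-mer random double-stranded DNA library for 30 min at room temperature in Tris/NaCl/DTT/glycerol buffer, washed, crosslinked with 0.1% formaldehyde, ligated by proximity, amplified by PCR and sequenced. Dividing each hexamer's read frequency for a factor by its frequency for the tag-only sample gives the binding signal.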
# [2] = target: T2, GABPA (Homo sapiens, UniProt Q06546 1-454); settings: protein: recombinant; tags: N-terminal GST; dsDNA, one strand shown
# T2 sequence: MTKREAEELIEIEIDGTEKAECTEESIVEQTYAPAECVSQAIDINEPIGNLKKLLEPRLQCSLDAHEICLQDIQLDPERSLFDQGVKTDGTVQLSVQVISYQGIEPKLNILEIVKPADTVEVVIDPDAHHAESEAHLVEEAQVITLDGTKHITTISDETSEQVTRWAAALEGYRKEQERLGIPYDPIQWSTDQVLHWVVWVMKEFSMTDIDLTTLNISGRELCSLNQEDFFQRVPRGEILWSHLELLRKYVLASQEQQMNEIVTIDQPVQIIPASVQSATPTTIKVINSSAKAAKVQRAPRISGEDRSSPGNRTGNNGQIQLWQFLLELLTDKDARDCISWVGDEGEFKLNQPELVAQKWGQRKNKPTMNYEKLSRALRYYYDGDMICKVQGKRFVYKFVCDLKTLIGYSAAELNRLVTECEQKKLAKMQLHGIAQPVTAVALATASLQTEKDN
# Procedure, shortened: as §1
# [3] = target: T3, ERG (Homo sapiens, UniProt P11308 1-479); settings: protein: recombinant; tags: N-terminal GST; dsDNA, one strand shown
# T3 sequence: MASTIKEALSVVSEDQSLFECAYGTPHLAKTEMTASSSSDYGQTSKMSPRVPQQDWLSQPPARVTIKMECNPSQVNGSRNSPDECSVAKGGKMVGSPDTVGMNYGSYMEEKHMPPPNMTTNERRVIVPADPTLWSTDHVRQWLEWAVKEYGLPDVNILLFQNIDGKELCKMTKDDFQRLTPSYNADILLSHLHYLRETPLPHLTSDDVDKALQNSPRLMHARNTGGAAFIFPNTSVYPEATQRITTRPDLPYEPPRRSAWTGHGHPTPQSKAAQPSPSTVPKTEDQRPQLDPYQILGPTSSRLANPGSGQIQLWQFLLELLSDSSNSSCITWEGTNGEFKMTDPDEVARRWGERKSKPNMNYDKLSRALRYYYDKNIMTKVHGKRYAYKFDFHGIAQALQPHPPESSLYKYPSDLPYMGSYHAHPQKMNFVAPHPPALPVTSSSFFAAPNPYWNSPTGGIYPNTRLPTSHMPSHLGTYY
# Procedure, shortened: as §1
# [4] = target: ELF1 (Homo sapiens, UniProt P32519 1-619); settings: protein: recombinant; tags: N-terminal GST; dsDNA, one strand shown
# Procedure, shortened: as §1
# [5] = target: T4, EHF (Homo sapiens, UniProt Q9NZC4 1-300); settings: protein: recombinant; tags: N-terminal GST; dsDNA, one strand shown
# T4 sequence: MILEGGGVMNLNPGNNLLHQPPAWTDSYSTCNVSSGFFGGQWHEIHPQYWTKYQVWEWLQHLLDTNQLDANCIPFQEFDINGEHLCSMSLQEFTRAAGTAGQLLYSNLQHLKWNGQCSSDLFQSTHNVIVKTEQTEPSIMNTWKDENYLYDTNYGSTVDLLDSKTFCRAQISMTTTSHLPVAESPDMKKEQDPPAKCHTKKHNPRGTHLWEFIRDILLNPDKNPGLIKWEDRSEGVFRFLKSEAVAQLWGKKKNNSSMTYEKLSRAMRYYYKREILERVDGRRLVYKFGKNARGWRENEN
# Procedure, shortened: as §1
# [6] = target: SPI1 (Homo sapiens, UniProt P17947 1-270); settings: protein: recombinant; tags: N-terminal GST; dsDNA, one strand shown
# Procedure, shortened: as §1
# [7] = target: SPIB (Homo sapiens, UniProt Q01892 1-262); settings: protein: recombinant; tags: N-terminal GST; dsDNA, one strand shown
# Procedure, shortened: as §1
# [8] = target: T5, FEV (Homo sapiens, UniProt Q99581 1-238); settings: protein: recombinant; tags: N-terminal GST; dsDNA, one strand shown
# T5 sequence: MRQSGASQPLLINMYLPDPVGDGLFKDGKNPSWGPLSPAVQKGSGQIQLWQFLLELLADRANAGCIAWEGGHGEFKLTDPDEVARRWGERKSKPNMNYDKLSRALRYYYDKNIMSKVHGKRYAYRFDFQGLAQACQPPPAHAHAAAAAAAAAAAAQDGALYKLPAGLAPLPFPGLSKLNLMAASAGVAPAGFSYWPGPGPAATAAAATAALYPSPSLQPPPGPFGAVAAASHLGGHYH
# Procedure, shortened: as §1
# [9] = target: ETV5 (Homo sapiens, UniProt P41161 1-510); settings: protein: recombinant; tags: N-terminal GST; dsDNA, one strand shown
# Procedure, shortened: as §1
# [10] = target: HSF1 (Homo sapiens, UniProt Q00613 1-529); settings: protein: recombinant; tags: N-terminal GST; chain copies: 3; dsDNA, one strand shown
# Procedure, shortened: as §1
# [11] = target: T6, SPIC (Homo sapiens, UniProt Q8N5J4 1-248); settings: protein: recombinant; tags: N-terminal GST; dsDNA, one strand shown
# T6 sequence: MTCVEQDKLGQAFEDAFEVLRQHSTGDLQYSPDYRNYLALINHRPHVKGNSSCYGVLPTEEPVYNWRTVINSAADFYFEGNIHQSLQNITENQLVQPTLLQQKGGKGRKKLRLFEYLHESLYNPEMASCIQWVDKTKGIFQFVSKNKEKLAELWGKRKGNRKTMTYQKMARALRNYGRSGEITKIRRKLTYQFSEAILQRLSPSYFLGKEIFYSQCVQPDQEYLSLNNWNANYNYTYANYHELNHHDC
# Procedure, shortened: as §1
# [12] = target: ELF4 (Homo sapiens, UniProt Q99607 1-663); settings: protein: recombinant; tags: N-terminal GST; dsDNA, one strand shown
# Procedure, shortened: as §1
# [13] = target: T7, ELK4 (Homo sapiens, UniProt P28324-2 1-405); settings: protein: recombinant; tags: N-terminal GST; dsDNA, one strand shown
# T7 sequence: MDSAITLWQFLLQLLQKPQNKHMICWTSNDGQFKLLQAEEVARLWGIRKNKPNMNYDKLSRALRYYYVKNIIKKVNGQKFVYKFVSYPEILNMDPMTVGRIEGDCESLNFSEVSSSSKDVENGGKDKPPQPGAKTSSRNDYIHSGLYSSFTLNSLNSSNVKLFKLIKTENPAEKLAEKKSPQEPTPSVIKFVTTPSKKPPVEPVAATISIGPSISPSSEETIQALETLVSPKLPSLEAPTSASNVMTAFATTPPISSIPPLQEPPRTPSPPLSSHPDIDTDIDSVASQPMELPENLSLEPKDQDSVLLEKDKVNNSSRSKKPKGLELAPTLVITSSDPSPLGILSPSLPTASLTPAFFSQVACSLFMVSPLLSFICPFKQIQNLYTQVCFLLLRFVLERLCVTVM
# Procedure, shortened: as §1
# [14] = target: T8, ETV2 (Homo sapiens, UniProt O00321 1-342); settings: protein: recombinant; tags: N-terminal GST; dsDNA, one strand shown
# T8 sequence: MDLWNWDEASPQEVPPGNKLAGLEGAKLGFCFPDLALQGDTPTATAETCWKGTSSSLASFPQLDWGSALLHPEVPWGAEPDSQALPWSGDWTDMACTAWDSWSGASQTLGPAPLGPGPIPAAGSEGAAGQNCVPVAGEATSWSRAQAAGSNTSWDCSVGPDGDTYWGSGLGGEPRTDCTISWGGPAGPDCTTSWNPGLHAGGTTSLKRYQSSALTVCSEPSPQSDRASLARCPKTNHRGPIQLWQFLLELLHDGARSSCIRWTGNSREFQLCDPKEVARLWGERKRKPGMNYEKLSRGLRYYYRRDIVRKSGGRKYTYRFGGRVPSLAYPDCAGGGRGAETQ
# Procedure, shortened: as §1
# [15] = target: T9, ELF3 (Homo sapiens, UniProt P78545 1-371); settings: protein: recombinant; tags: N-terminal GST; dsDNA, one strand shown
# T9 sequence: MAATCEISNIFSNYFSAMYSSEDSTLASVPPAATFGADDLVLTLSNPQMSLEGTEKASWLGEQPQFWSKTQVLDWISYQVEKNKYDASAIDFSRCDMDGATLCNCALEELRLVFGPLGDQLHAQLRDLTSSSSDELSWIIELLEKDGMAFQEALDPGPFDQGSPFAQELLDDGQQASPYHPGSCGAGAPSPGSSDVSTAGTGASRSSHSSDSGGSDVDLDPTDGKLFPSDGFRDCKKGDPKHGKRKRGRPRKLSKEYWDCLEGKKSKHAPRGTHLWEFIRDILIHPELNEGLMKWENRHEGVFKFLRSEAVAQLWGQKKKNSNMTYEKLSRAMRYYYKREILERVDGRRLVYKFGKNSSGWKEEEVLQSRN
# Procedure, shortened: as §1
# [16] = target: CRX (Homo sapiens, UniProt O43186 1-299); settings: protein: recombinant; tags: N-terminal GST; dsDNA, one strand shown
# Procedure, shortened: as §1
# [17] = target: ETV1 (Homo sapiens, UniProt P50549 1-477); settings: protein: recombinant; tags: N-terminal GST; dsDNA, one strand shown
# Procedure, shortened: as §1
# Chain of HSF1 (Q00613 whole entry): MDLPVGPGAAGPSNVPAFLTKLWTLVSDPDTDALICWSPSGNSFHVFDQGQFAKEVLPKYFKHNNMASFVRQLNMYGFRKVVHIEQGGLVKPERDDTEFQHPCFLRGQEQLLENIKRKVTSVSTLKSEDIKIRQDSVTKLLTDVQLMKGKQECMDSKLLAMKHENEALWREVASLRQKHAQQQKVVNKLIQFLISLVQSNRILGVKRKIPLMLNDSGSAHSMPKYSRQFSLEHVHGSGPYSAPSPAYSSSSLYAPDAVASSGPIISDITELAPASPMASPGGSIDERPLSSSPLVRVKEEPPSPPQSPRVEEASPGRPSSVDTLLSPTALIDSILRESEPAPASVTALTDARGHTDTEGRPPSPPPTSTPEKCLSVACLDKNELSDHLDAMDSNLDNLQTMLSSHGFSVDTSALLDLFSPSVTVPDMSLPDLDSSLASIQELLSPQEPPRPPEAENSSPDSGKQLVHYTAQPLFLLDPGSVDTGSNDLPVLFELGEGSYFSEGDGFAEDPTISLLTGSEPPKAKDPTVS
# Chain of ETV5 (P41161 whole entry): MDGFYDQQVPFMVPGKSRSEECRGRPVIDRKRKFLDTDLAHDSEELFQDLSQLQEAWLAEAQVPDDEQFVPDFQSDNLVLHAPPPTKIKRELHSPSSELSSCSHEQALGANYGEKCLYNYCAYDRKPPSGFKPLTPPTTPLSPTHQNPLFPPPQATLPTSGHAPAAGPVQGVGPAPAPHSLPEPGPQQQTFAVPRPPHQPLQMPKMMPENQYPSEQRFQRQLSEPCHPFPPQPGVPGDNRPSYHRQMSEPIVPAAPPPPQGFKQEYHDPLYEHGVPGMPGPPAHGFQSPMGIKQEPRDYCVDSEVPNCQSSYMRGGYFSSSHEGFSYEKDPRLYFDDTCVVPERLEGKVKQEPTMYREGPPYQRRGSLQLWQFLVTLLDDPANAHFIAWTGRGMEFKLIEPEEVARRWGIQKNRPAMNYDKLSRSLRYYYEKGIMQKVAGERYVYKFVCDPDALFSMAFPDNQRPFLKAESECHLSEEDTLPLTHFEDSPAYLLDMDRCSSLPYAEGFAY
# Chain of ELF1 (P32519 whole entry): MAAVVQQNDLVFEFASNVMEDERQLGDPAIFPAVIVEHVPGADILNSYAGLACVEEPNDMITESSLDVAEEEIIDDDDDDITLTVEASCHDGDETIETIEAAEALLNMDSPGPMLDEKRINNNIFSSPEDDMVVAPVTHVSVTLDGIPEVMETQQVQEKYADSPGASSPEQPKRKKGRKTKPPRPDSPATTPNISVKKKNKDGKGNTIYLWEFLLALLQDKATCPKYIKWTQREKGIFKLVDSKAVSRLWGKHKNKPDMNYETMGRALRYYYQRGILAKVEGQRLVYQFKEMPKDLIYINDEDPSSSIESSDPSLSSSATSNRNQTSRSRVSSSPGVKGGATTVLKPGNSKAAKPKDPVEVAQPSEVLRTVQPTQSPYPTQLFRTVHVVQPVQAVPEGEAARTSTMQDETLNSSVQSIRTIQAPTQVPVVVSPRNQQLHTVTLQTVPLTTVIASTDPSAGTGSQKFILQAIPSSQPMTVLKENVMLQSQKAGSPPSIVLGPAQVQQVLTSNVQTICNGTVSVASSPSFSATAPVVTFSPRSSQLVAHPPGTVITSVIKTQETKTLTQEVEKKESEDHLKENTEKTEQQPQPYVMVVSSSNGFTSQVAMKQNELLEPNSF
# Chain of ETV1 (P50549 whole entry): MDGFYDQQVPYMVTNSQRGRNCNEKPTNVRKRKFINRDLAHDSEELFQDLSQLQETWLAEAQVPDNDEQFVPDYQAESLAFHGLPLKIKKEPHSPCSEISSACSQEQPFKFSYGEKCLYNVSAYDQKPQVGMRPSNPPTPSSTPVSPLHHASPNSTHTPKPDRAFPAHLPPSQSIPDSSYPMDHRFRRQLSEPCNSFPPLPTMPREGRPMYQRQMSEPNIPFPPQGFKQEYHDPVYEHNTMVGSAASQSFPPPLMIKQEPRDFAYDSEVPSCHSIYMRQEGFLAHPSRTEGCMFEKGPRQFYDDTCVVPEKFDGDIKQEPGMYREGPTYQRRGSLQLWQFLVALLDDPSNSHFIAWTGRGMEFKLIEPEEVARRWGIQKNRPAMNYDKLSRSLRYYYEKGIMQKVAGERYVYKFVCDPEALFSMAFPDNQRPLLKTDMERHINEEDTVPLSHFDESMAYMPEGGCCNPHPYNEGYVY
# Chain of ELF4 (Q99607 whole entry): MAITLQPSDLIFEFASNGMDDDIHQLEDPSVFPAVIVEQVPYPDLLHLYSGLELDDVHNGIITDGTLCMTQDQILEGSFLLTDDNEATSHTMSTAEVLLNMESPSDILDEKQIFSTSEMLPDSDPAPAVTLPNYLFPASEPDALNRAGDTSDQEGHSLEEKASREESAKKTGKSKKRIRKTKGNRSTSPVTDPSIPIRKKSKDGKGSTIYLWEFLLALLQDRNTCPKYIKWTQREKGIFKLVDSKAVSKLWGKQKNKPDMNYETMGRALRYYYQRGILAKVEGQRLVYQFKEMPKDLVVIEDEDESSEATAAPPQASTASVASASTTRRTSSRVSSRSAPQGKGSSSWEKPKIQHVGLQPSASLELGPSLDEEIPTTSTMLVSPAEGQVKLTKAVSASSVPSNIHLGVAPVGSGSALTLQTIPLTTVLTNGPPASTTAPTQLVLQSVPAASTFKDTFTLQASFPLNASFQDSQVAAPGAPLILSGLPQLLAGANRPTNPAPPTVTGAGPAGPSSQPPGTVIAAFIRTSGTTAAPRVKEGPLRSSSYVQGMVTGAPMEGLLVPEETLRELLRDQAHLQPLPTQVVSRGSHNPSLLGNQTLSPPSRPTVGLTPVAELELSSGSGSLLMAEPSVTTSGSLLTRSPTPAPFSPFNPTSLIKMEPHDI
# Chain of CRX (O43186 whole entry): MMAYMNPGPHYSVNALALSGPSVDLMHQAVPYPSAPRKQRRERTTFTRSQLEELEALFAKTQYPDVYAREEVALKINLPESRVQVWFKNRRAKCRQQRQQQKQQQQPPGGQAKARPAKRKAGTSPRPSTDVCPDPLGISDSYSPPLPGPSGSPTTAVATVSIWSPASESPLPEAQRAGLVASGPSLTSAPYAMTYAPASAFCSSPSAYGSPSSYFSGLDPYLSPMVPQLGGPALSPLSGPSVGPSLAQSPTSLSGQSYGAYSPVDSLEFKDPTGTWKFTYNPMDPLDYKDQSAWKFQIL
# Chain of SPIB (Q01892 whole entry): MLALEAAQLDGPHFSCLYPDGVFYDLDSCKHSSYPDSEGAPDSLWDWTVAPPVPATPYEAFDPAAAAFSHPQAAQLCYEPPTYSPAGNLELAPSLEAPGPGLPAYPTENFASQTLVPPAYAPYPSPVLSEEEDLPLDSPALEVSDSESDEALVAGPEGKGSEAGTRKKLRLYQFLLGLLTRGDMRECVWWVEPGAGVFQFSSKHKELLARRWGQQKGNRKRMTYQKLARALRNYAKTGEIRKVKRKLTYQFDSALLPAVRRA
sequence,measurement,setting,value
TCATTA,binding signal,[1],"1.12 fold enrichment (6-mer frequency, TF over GST control)"
same,binding signal,[2],"1.07 fold enrichment (6-mer frequency, TF over GST control)"
same,binding signal,[3],"1.06 fold enrichment (6-mer frequency, TF over GST control)"
same,binding signal,[4],"1.16 fold enrichment (6-mer frequency, TF over GST control)"
same,binding signal,[5],"1.09 fold enrichment (6-mer frequency, TF over GST control)"
same,binding signal,[6],"1.12 fold enrichment (6-mer frequency, TF over GST control)"
same,binding signal,[7],"1.16 fold enrichment (6-mer frequency, TF over GST control)"
same,binding signal,[8],"1.11 fold enrichment (6-mer frequency, TF over GST control)"
same,binding signal,[9],"1.11 fold enrichment (6-mer frequency, TF over GST control)"
same,binding signal,[10],"1.18 fold enrichment (6-mer frequency, TF over GST control)"
same,binding signal,[11],"1.24 fold enrichment (6-mer frequency, TF over GST control)"
same,binding signal,[12],"1.15 fold enrichment (6-mer frequency, TF over GST control)"
same,binding signal,[13],"1.16 fold enrichment (6-mer frequency, TF over GST control)"
same,binding signal,[14],"1.08 fold enrichment (6-mer frequency, TF over GST control)"
same,binding signal,[15],"1.07 fold enrichment (6-mer frequency, TF over GST control)"
same,binding signal,[16],"1.62 fold enrichment (6-mer frequency, TF over GST control)"
same,binding signal,[17],"1.08 fold enrichment (6-mer frequency, TF over GST control)"

# From paper PMC7862700, “An all-to-all approach to the identification of sequence-specific readers for epigenetic DNA modifications on cytosine”
